Common to all, as to assay type: functional
For assay [1], the target named is Solute carrier family 2, facilitated glucose transporter member 1 (Homo sapiens) (UniProt P11166). Briefly: ST_JUDE_LEISH: Cytotoxicity at 2uM final concentration against transgenic Leishmania Mexicana promastigotes LmGLUT1 that are glucose transport deficient and complemented with the human glucose transporter GLUT1. Activity is measured by DNA content using SYBR green in vitro.

For assay [2], the target named is Hexose transporter 1 (Plasmodium falciparum) (UniProt O97467). Kind of assay: ST_JUDE_LEISH: Cytotoxicity at 2uM final concentration against transgenic Leishmania Mexicana promastigotes LmPfHT that are glucose transport deficient and complemented with the Plasmodium falciparum hexose transporter. Activity is measured by DNA content using SYBR green in vitro.
Assay [3] concerns the target Glucose transporter (Leishmania mexicana) (UniProt O61059). Kind of assay: ST_JUDE_LEISH: Cytotoxicity at 2uM final concentration against transgenic Leishmania Mexicana promastigotes LmGT2 that are glucose transport deficient and complemented with the L. Mexicana glucose transporter 2. Activity is measured by DNA content using SYBR green in vitro.

The structures appear in SMILES notation.

We go through 35 molecules from ChEMBL document CHEMBL3433997, “St. Jude Leishmania screening dataset” (2016).

In general, inhibition refers to the relative decrease from the control value, in per cent.

Chain of Solute carrier family 2, facilitated glucose transporter member 1 (Homo sapiens) (P11166 whole entry): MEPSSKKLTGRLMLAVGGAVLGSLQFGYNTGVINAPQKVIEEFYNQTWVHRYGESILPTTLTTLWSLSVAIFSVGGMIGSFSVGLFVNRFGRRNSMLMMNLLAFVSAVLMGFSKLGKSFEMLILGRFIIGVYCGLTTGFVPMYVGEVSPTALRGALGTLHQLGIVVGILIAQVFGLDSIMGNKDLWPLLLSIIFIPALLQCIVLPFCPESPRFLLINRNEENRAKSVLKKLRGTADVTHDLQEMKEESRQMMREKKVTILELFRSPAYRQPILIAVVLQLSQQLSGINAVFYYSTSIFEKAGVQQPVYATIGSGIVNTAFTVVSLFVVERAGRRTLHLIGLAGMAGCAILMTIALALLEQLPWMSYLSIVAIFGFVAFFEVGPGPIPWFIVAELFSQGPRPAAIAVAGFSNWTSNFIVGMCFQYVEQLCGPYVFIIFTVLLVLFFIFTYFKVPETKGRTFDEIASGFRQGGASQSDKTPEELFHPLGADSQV

In the case of `CN(C)CCOc1cc(NC(=O)Nc2ccc(Cl)cc2C(F)(F)F)ccc1I`, the inhibition in assay [1] is 3.57%; in assay [2], 1.15%; in assay [3] it was -3.2%.
As for `O=C(Nc1cccc([N+](=O)[O-])c1)Nc1ccc(Cl)c(C(F)(F)F)c1`, the results for the inhibition in assay [1], in assay [2] and in assay [3] were -1.69%, 1.56% and 0.73%, respectively.
For `COc1ccc(CNCc2ccc(-c3ccc(-c4nc5cc(C(F)(F)F)ccc5[nH]4)s3)cc2)cc1` the same measures were 3.27%, 1.92% and 2.4%.
Taken in the same sequence, the figures for `Fc1ccc2[nH]c(-c3ccc(-c4ccc(CNCCc5ccncc5)cc4)cc3)nc2c1` were 4.9%, 2.46% and 2.26%.
For `Cc1cc(N[C@@H](CC(C)C)C(=O)NCc2cccs2)nc(NCCc2cccs2)n1` the same measures were 7.52%, 5.28% and 3.84%.
On to `CCOc1ccc(C(C)NC(=O)c2ccc(OC)c(Br)c2)cc1OCC` (stereo not given), for which the inhibition is 1.14% in assay [1], -0.71% in assay [2] and -0.9% in assay [3].
For the molecule `Cc1[nH]c(C)c(-c2ccc(CCc3ccc(F)cc3F)cc2)c(=O)c1Br`, the inhibition in assay [1] was -0.51%; in assay [2], -1.51%; in assay [3], -2.17%.
For `NC1=NC(CCc2ccccc2)N(c2ccc(Cl)cc2)C(N)=N1` (stereo not given) the same measures were 7.41%, 1.15% and 1.06%.
Consider `OCC1CCN(Cc2ccc(-c3cccc(-c4nc5cc(F)ccc5[nH]4)c3)cc2)CC1`, for which the inhibition in assay [1] is -1.93%; in assay [2] it was -1.06%; in assay [3] it was -1.42%.
Regarding `CCc1c(CCNCCCCCCNCc2ccc3c(c2CC)OCO3)ccc(OC)c1OC`, the results for the inhibition in assay [1], in assay [2] and in assay [3] were 10.6%, 0.77% and 4.01%, respectively.
For `O=C(Cc1ccc[n+]([O-])c1)Nc1cccc(-c2cccc(-c3nc4cc(C(F)(F)F)ccc4[nH]3)c2)c1` the same measures were 2.28%, -0.06% and 5.03%.
Taken in the same sequence, the figures for `CC(C)CNCc1ccc(-c2ccc(CNC3CCN(Cc4ccccc4)CC3)cc2)cc1` were 0.98%, 4.82% and 5.31%.
For `Cc1cccc(Nc2nc(C)cc(N3CCCN(CC4CCCCC4)CC3)n2)c1` the same measures were -2.84%, 1.98% and -0.15%.
As for `O=C(c1cc2cccc([N+](=O)[O-])c2[nH]1)N1CCC(CCN2CCC(c3c[nH]c4ccccc34)CC2)CC1`, the inhibition in assay [1] was 1.52%; in assay [2], 12.8%; in assay [3], 2.6%.
On to `CCCCCN1CCCC(NS(=O)(=O)c2ccc(C(=O)Nc3cccc(C(F)(F)F)c3)cc2)C1` (stereo not given), for which the inhibition in assay [1] is 1.16%; in assay [2], 2.32%; in assay [3], 0.39%.
As to `CC(C)NCc1cccc(-c2cccc(-c3nc4ccccc4[nH]3)c2)c1`, the results for the inhibition in assay [1], in assay [2] and in assay [3] were -1.73%, 0.59% and -1.69%, respectively.
Taken in the same sequence, the figures for `CCCCN(CCCC)CCCCNc1c2ccc(Cl)cc2nc2ccc(OC)cc12` were 14.5%, 17.5% and 13.3%.
Taken in the same sequence, the figures for `COc1c(C2CCN(CCCCNC(=O)c3ccc(NC(=O)c4ccc(C#N)cc4)cc3)CC2)ccc2c1CCCC2` were 1.73%, 0.65% and 0.9%.
For `O=C1CSc2ccc(CNC3CCN(CCc4c(Cl)cnc5ccc(F)cc45)CC3)nc2N1` the same measures were 0.93%, 1.12% and 2.97%.
As to `Brc1ccc(Nc2nc3ccccc3nc2Nc2ccc(Br)cc2)cc1`, the inhibition in assay [1] was determined as 9.39%; in assay [2], 6.78%; in assay [3], 9.68%.
Regarding `CC[C@H](NC(=O)c1ccc(NC(=O)OC(C)(C)C)cc1)C(=O)N[C@@H](CO)C(=O)NCCCCc1ccccc1`, the inhibition is 1.96% in assay [1], 1.3% in assay [2] and -0.11% in assay [3].
For `COc1ccc2ncc(Cl)c(CCN3C[C@H](CNCc4ccc5c(n4)NC(=O)CS5)[C@H](O)C3)c2n1` the same measures were 5.41%, 2.07% and 2.02%.
For `Oc1ccccc1CNC1CCCCC1NCc1ccccc1O` (stereo not given) the same measures were 7.77%, 9.96% and 4.48%.
Taken in the same sequence, the figures for `Cc1nnsc1C(=O)Nc1ccc(-c2ccc(-c3nc4cccc(C)c4[nH]3)s2)cc1` were 5.61%, 2.76% and 2.44%.
On to `O=C(Nc1cccc(CN2CCCN(Cc3ccccc3)CC2)c1)c1ccc(-c2ccccc2)cc1`, for which the results for the inhibition in assay [1], in assay [2] and in assay [3] were 3%, 4.14% and -0.61%, respectively.
Taken in the same sequence, the figures for `NC1CCCN(Cc2cccc(-c3ccc(-c4nc5ccccc5[nH]4)s3)c2)C1` (stereo not given) were 0.99%, 0.63% and 1.78%.
Taken in the same sequence, the figures for `O=C(Nc1ccccc1Cc1ccccc1)c1ccccc1[N+](=O)[O-]` were -1.08%, -2.27% and -2.02%.
For `O=S(=O)(c1csc2ccccc12)N(CCC(O)(C(F)(F)F)C(F)(F)F)Cc1cccc(O)c1` the same measures were -1.82%, -2.19% and -4.98%.
As for `CC(=O)Nc1ccc(Nc2c3ccccc3nc3ccccc23)cc1`, the inhibition in assay [1] turned out to be 8.17%; in assay [2] it was 7.37%; in assay [3], 0.02%.
For `CC(CN1CCN(C)CC1)C(=O)Nc1ccc(-c2cccc(-c3nc4cc(F)ccc4[nH]3)c2)cc1` (stereo not given) the same measures were 2.46%, 2.1% and 5.11%.
Taken in the same sequence, the figures for `COc1ccc2ncc(F)c([C@@H](O)CN3CCC(NCc4cc(C#N)c5c(c4)CCO5)CC3)c2n1` were 3.43%, 3.05% and 0.58%.
Taken in the same sequence, the figures for `CCCc1cc(OC)c(CC2c3cc(O)c(C)cc3CCN2C)cc1OC` (stereo not given) were -2.27%, -4.03% and 3.59%.
For `CCOc1cc(Cc2cnc(N)nc2N)cc(OCC)c1O`, the results for the inhibition in assay [1], in assay [2] and in assay [3] were 1.1%, 1.86% and -1.21%, respectively.
As to `CC(C)CCNC(=O)C1Cc2c([nH]c3cc(Br)ccc23)C2(CCN(Cc3ccccc3)CC2)N1` (stereo not given), the figures for the inhibition in assay [1], in assay [2] and in assay [3] were 15%, 11.3% and 14.8%, respectively.
Regarding `CN(C)Cc1ccc(-c2ccc(NC(=O)c3ccc4c(=O)n(Cc5ccoc5)cnc4c3)cc2)cc1`, the inhibition in assay [1] was 1.36%; in assay [2], 1.35%; in assay [3], -0.37%.
